Test results taken from PubChem BioAssay AID602230 (The Scripps Research Institute Molecular Screening Center, 2012).
Hit rate of the full screen: of about 1,400 compounds, about 450 (32%) were called active. Rule as the data show it: active = inhibition above about 16%; inactive = the rest. A selection follows.

The molecules below were run against Lon protease (Escherichia coli (strain K12)) (UniProt P0A9M0) (assay: E. coli Lon protease inhibitor retest, confirmation, biochemical, fluorescence polarization (AID 602230;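 also: 0% = enzyme with probe and DMSO and 100% = no enzyme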)). Details: purified E. coli Lon, at 7.94 µM, stronger effect = higher value.
Sequence of Lon protease (Escherichia coli (strain K12)) (P0A9M0 whole entry, looked up): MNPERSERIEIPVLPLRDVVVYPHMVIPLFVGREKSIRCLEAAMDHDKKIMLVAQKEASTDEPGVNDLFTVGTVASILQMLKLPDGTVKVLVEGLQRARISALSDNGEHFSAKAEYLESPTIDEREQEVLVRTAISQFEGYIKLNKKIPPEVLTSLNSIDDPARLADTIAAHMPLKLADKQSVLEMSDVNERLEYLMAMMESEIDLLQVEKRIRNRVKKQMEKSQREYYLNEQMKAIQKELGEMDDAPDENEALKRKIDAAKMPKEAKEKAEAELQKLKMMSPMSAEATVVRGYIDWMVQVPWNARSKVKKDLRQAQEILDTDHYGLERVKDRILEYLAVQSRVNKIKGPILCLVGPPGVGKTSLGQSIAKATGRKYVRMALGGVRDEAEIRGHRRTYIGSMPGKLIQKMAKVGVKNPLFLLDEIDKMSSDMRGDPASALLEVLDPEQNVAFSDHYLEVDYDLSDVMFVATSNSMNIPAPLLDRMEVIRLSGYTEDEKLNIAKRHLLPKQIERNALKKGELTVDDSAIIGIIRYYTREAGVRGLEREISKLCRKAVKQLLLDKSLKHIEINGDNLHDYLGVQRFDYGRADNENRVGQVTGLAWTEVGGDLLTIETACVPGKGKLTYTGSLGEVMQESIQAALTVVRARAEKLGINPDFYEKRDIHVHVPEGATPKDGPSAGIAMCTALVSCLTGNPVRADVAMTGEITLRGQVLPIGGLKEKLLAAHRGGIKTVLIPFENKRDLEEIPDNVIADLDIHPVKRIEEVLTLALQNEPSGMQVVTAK

Row | SMILES | inhibition
1 | COc1cc(C(=O)NCc2ccc3c(c2)cc(C)n3C)cc(OC)c1OC | -12.4% (inactive)
2 | COc1ccc(Nc2ccc([N+](=O)[O-])cn2)cn1 | -45.8% (inactive)
3 | COc1ccc(N2CCN(C3CCCCC3NS(=O)(=O)c3ccccc3)CC2)cc1 (stereo unspecified) | -0.98% (inactive)
4 | COC(=O)C[n+]1cccc2ccccc21 | 116% (active)
5 | COc1ccc(C2c3ccc(O)cc3Oc3ncn(CCCO)c(=N)c32)cc1OC (stereo unspecified) | -7.63% (inactive)
6 | N#CC1=C(N)OC2=C(C(=O)CCC2)C1C1CC=CCC1 (stereo unspecified) | 2.64% (inactive)
7 | COc1ccccc1-c1cc2nc(NCc3cccc(Cl)c3)ccn2n1 | 2.95% (inactive)
8 | Oc1ccc(N=Cc2sc3ccccc3c2Cl)cc1 | -21.5% (inactive)
9 | O=C(C1=C(O)C(=O)N(c2ncccn2)C1c1cccs1)c1ccco1 (stereo unspecified) | 7.23% (inactive)
10 | COCCn1c(N)c(NCc2ccccc2)c(=O)[nH]c1=O | 7.51% (inactive)
11 | O=C1C2C3C=CC(C4CC34)C2C(=O)N1/N=C/c1ccc(-c2ccccc2[N+](=O)[O-])o1 (stereo unspecified) | 1.11% (inactive)
12 | O=C1c2cccc3c([N+](=O)[O-])ccc(c23)C(=O)N1CC1CCCO1 (stereo unspecified) | 34.9% (active)
13 | COCCOC(=O)c1sc(=S)n(CCOC)c1N | 27.9% (active)
14 | COc1ccc(OC)c(NC(=O)Cc2cccs2)c1 | -9.37% (inactive)
15 | COc1ccc(C2=CC(c3cccc(OC)c3)n3nnnc3N2)cc1 (stereo unspecified) | 17% (active)
16 | Cc1ccc2nc3c(cc(C(=O)NCCc4ccccc4)c(=N)n3CC3CCCO3)c(=O)n2c1 (stereo unspecified) | 3.71% (inactive)
17 | Cc1cccc(N2CCC(NCc3c(C(=O)N4CCCCC4)nc4c(C)cccn34)CC2)c1 | -4.25% (inactive)
18 | O=C(CN1CCCSc2ccccc21)N1CCN(S(=O)(=O)c2cccc(F)c2)CC1 | 40.1% (active)
19 | COCCNC(=O)Nc1ccc2nc(-c3ccco3)c(-c3ccco3)nc2c1 | 23.4% (active)
20 | COc1ccc(CC(=O)Nc2ccc(-c3nnc(-c4ccccc4)o3)cc2)cc1 | -10.3% (inactive)
21 | Cc1ccn2cc(-c3nonc3C)cc2c1 | 5.46% (inactive)
22 | Cc1ccc2c(c1)nnc1nnc(SCC(=O)O)n12 | 33.8% (active)
23 | Cc1coc2c(O)cc3c(c12)OC1(N2CCCCC2)C(=O)NCCCC31 (stereo unspecified) | 6.1% (inactive)
24 | O=C(COC(=O)C12CC3CC(CC(O)(C3)C1)C2)NC12CC3CC(CC(C3)C1)C2 | -2.17% (inactive)

Row | SMILES | inhibition
25 | CNS(=O)(=O)c1ccc2c(c1)[nH]c(=S)n2C | 4.74% (inactive)
26 | O=S(=O)([N-]c1nc2ccccc2nc1-[n+]1ccc(Cc2ccccc2)cc1)c1ccc(Br)s1 | -2.35% (inactive)
27 | O=C1c2ccccc2C(=O)c2c1cccc2N1CCN(CCO)CC1 | 27.1% (active)
28 | CCCC(O)(CCC)C(=O)NN(C(=O)CCl)c1cccc(C)c1 | -3.35% (inactive)
29 | CC(C(=O)NC1CCCC1)N1CCN(S(=O)(=O)c2ccccc2Cl)CC1 (stereo unspecified) | -0.03% (inactive)
30 | CCN(CC)CCCNC(=O)c1cn(C)c2ccc(S(=O)(=O)N(C)C3CCCCC3)cc2c1=O | -0.99% (inactive)
31 | CC/C(C)=N/Nc1nc2sc3c(c2c(=O)[nH]1)CC(C)(C)OC3 | 15.3% (inactive)
32 | Nc1ccc2nc3c(=O)[nH]c(=S)[nH]c3nc2c1 | 198% (active)
33 | CCCSc1ccc([C@H]2N[C@@](Cc3ccccc3)(C(=O)OC)[C@H]3C(=O)N(C)C(=O)[C@@H]23)cc1 | -4.5% (inactive)
34 | CC1=NN(C(=O)CCc2ccccc2O)C(O)(C(F)(F)F)C1 (stereo unspecified) | 9.05% (inactive)
35 | Cc1ccccc1Nc1nc(N)nc(CN2CCN(c3ccccn3)CC2)n1 | 3.69% (inactive)
36 | COc1ccc(C(=O)NC(C)CCc2ccccc2)c(OC)c1 (stereo unspecified) | -4.57% (inactive)
37 | NC(=O)c1ccc(NC(=O)COC(=O)c2c3c(nc4ccccc24)/C(=C\c2ccc4c(c2)OCO4)CCC3)cc1 | -8.01% (inactive)
38 | NS(=O)(=O)c1ccc(NC(=O)COC(=O)c2c3c(nc4ccccc24)/C(=C\c2ccc4c(c2)OCO4)CCC3)cc1 | 4.57% (inactive)
39 | c1ccc(C(=NNc2nc3ccccc3s2)c2ccccn2)cc1 | 134% (active)
40 | Cc1cc2nc3c(=O)n(Cc4ccccc4)c(=O)[nH]c3nc2cc1N | 153% (active)
41 | COc1ccc2[nH]c(C)c(CCN(Cc3cccs3)C(=S)Nc3ccccc3OC)c2c1 | 3.35% (inactive)
42 | CN1c2ccc(C=O)c3c(C=O)ccc(c23)N(C)C1(C)C | 68.6% (active)
43 | COc1ccc(C(=O)NCc2nnc(SCCOc3ccccc3)n2C)cc1 | -3.94% (inactive)
44 | CCOCCN(C=O)c1cccc(OC)c1 | -7.16% (inactive)
45 | CCCN(CCC)C(=O)C1c2ccccc2Oc2ccccc21 | -11.4% (inactive)
46 | Clc1ccccc1CSc1nnc(-c2ccco2)c(-c2ccco2)n1 | -6.52% (inactive)
47 | O=C(COC(=O)CCc1c[nH]c(=O)[nH]1)Nc1ccccc1Cl | 51.4% (active)
48 | COc1cc([C@H](Cc2ccccc2)NC(C)=O)oc(=O)c1 | 28.5% (active)

Row | SMILES | inhibition
49 | Oc1ccc2ccccc2c1N=Nc1nccs1 | 3.97% (inactive)
50 | Nc1ccccc1/C=N\N=C/c1ccccc1N | 8.46% (inactive)
51 | Cc1cccc(C)c1N1CCN(S(=O)(=O)N2CCOCC2)CC1 | -4.84% (inactive)
52 | O=C1C=C(NCCNc2c(F)c(F)c(CO)c(F)c2F)CCC1 | -15.4% (inactive)
53 | Cc1cccn2c(=O)c3cc(C#N)c(=NC(=O)c4cccnc4)n(CC4CCCO4)c3nc12 (stereo unspecified) | -2.72% (inactive)
54 | CC(=O)NC(=S)Nc1ccc(NC(=S)NC(=O)c2ccc([N+](=O)[O-])cc2)cc1 | -6.29% (inactive)
55 | O=C(COC(=O)Cn1cnc2ccccc21)Nc1cccc2c1C(=O)c1ccccc1C2=O | 79.2% (active)
56 | COc1ccc(S(=O)(=O)N2CCOCC2)cc1NC(=O)Cc1c(F)cccc1Cl | -1.93% (inactive)
57 | COc1ccc(Nc2nc(-c3cccnc3)nc3ccccc23)cn1 | 39.8% (active)
58 | Cc1cc(Br)cn2c(Cc3ccsc3)c(-c3ccc(C#N)cc3)nc12 | 45.3% (active)
59 | CN(C)Cc1c(C(=O)N/N=C/c2ccccc2OCc2ccc(F)cc2)nnn1-c1nonc1N | 4.47% (inactive)
60 | CCCn1c(SCC(=O)Nc2c(C)cccc2C)nnc1C(C)C | -13.9% (inactive)
61 | COc1cccc2sc(N(CCCN(C)C)C(=O)CCS(=O)(=O)c3ccccc3)nc12 | 7.07% (inactive)
62 | Cc1ccc(NC(=O)Cc2nnc(SCC(=O)Nc3nncs3)n2C)cc1 | -64.9% (inactive)
63 | CCc1ccc(NC(=O)C(=O)N/N=C(\C)CC(=O)NCCOC)cc1 | -6.81% (inactive)
64 | CCCCOCCCNC(=O)C[C@@H]1C[C@@]2(C(=O)OC)CCCCC=C2N(CCC2=CCCCC2)C1=O | 9.11% (inactive)
65 | Cc1ccc(S(=O)(=O)CCC(=O)OCc2ccccc2)cc1 | -7.16% (inactive)
66 | COc1ccc(-c2nc(CS(=O)CC(=O)NCc3ccccn3)c(C)o2)cc1 (stereo unspecified) | 64.8% (active)
67 | O=C(COC(=O)c1ccccc1C(=O)N1CCN(c2ccccc2)CC1)NCc1ccccc1 | 5.02% (inactive)
68 | COc1ncnc2c1N=C1CC(C)(C)CC(N)=C1S2 | 111% (active)
69 | CC1(C)OC(=O)C(=CNC(CO)C(=O)O)C(=O)O1 (stereo unspecified) | -19.2% (inactive)
70 | COc1ccc(-c2onc3ccc(C(C)=O)cc23)cc1 | 182% (active)
71 | CCOC(=O)N1CCC(NC(=O)Cc2cn(C)c3ccccc23)CC1 | -16.7% (inactive)
